hgDAF12 agonist: activates the H. glycines DAF-12 receptor ligand-binding domain; HEK293 GAL4-hgDAF12 UAS-luciferase reporter, agonist luminescence; normalized to butyrate control; activation, % at 6.8 µM; actives 1.8% (n = 370,000); AID 687014;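 active means activation above a cutoff set at the mean of all screened compounds plus 3 SD, cut at about 10% in these data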
DAX1 inh-1: inhibits human nuclear receptor DAX1; actives 0.99% (n = 340,000); HEK293 Gal4-DAX1 luciferase reporter, luminescence; inhibition, % at 6.75 µM; AID 504766; P51843;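 active means inhibition above the mean over all tested compounds plus 3 SD, cut at about 4.2% in these data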;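 further: inhibition shows as a rise in luminescence from relieved DAX1 repression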
Target sequence (P51843 207-470 limits assumed): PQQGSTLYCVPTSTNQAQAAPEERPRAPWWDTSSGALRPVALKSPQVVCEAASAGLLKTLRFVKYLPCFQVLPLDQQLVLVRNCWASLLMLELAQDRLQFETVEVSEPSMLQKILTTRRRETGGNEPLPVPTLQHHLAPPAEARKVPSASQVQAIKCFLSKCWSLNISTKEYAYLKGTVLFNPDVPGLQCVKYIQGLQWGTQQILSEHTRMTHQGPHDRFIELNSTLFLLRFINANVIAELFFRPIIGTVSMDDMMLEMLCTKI
hcDAF-12 act: activators of H. contortus DAF-12 nuclear receptor; HEK293 hcDAF-12 lit1-tk-luc reporter, luminescence; 0% DMSO, 100% Δ7-dafachronic acid; activation, % at 6.8 µM; actives 1.4% (n = 370,000); AID 652067;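 active means activation above the mean of all tested compounds plus 3 SD, cut at about 5.5% in these data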
ssDAF12 agonist: S. stercoralis DAF-12 activation, primary screen; HEK293 ssDAF-12/GRIP1 lit1-tk-luc reporter, luminescence; % of 3 µM dafachronic acid response; AID 652126; actives 1% (n = 370,000); activation, % at 6.8 µM;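 active means activation above the mean over all tested compounds plus 3 SD, cut at about 0.9% in these data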
DAX1 inh-2: blocks DAX1 repression of SF-1 activated StAR promoter | HEK293T StAR-luciferase reporter, SF-1/DAX-1 repression relief | inhibition, % at 6.8 µM | AID 652010 | actives 1.1% (n = 370,000);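 active means inhibition above the mean over all tested compounds plus 3 SD, cut at about 3.6% in these data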;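 further: higher inhibition means more luminescence from relief of DAX-1 repression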
Numbers stand for hits. An excerpt weighted towards active compounds, which were near 4.1% of everything screened.

CC(=O)C1=C(C)NC(SCC(=O)c2ccc(F)cc2)=C(C#N)C1CC(C)C (centres undefined) was read as hgDAF12 agonist 11.5, DAX1 inh-1 inactive, hcDAF-12 act inactive, ssDAF12 agonist inactive and DAX1 inh-2 inactive.
`O=C(c1cc2cc(Cl)ccc2[nH]1)N1CCN(c2ccccc2F)CC1` gave hgDAF12 agonist inactive, DAX1 inh-1 inactive, hcDAF-12 act inactive, ssDAF12 agonist inactive and DAX1 inh-2 inactive.
O=C1C(c2c(O)[nH]c3ccccc23)=Nc2ccccc21 was read as hgDAF12 agonist inactive, DAX1 inh-1 inactive, hcDAF-12 act inactive, ssDAF12 agonist 1.3 and DAX1 inh-2 inactive.
COC(=O)[C@]12C[C@H](CC(=O)N3CCC(c4ccccc4)CC3)C(=O)N(Cc3ccccc3)C1=C[C@H](C1CCCC1)O[C@@H]2C was read as hgDAF12 agonist inactive, hcDAF-12 act inactive, ssDAF12 agonist inactive and DAX1 inh-2 inactive.
`CCOC(=O)[C@@H](NC(=O)/C=C/[C@H]1O[C@@H](n2cc(C)c(=O)[nH]c2=O)C[C@@H]1O)C(C)C` gave hgDAF12 agonist inactive, hcDAF-12 act inactive, ssDAF12 agonist inactive and DAX1 inh-2 inactive.
`CS(=O)(=O)Nc1ccc(C(=O)NCCSCc2ccccc2)cc1` gave hgDAF12 agonist inactive, DAX1 inh-1 5.4, hcDAF-12 act inactive, ssDAF12 agonist inactive and DAX1 inh-2 inactive.
Screening NNC(=O)C(=O)NCCCN1CCOCC1 returned hgDAF12 agonist inactive, DAX1 inh-1 5.7, hcDAF-12 act inactive, ssDAF12 agonist inactive and DAX1 inh-2 inactive.
Screening O=C(O)c1ccc(NC(=S)NC(=O)c2ccc3ccccc3c2)cc1 returned hgDAF12 agonist inactive, DAX1 inh-1 inactive, hcDAF-12 act inactive, ssDAF12 agonist inactive and DAX1 inh-2 inactive.
COc1cccc(NC(=O)CN(C)C(=O)c2cc3c(s2)CCCC3)c1 was read as hgDAF12 agonist inactive, DAX1 inh-1 inactive, hcDAF-12 act inactive, ssDAF12 agonist inactive and DAX1 inh-2 3.7.
Screening CCC(=O)N1CCC(C)(C(=O)NCc2cccc(OC)c2)C1 (centres undefined) returned hgDAF12 agonist inactive, hcDAF-12 act inactive, ssDAF12 agonist inactive and DAX1 inh-2 inactive.
COc1ccc(C(=O)NCCS(=O)(=O)N2CCCCCC2)cc1 was read as hgDAF12 agonist inactive, DAX1 inh-1 inactive, hcDAF-12 act inactive, ssDAF12 agonist inactive and DAX1 inh-2 inactive.
CC(=O)Nc1ccc(S(=O)(=O)N[C@@H](C)C(=O)OCC(=O)c2ccc(Br)s2)cc1 was read as hgDAF12 agonist inactive, DAX1 inh-1 8.1, hcDAF-12 act inactive, ssDAF12 agonist inactive and DAX1 inh-2 inactive.
`CN(Cc1ccccc1)Cc1c(O)ccc2ccccc12` gave hgDAF12 agonist inactive, DAX1 inh-1 inactive, hcDAF-12 act inactive, ssDAF12 agonist inactive and DAX1 inh-2 inactive.
`COc1cccc(CNC(=O)C2C3C=CC4(CN(Cc5ccccc5)C(=O)C24)O3)c1OC` (centres undefined) gave hgDAF12 agonist inactive, hcDAF-12 act inactive, ssDAF12 agonist inactive and DAX1 inh-2 inactive.
For CCCc1cc(C(=O)Nc2cc(OC)ccc2OC)cs1 the results were hgDAF12 agonist inactive, DAX1 inh-1 inactive, hcDAF-12 act inactive, ssDAF12 agonist 1.2 and DAX1 inh-2 inactive.
For CCOc1ccc(NC(=S)c2ccc3ccccc3n2)cc1 the results were hgDAF12 agonist inactive, DAX1 inh-1 inactive, hcDAF-12 act inactive, ssDAF12 agonist 1.0 and DAX1 inh-2 inactive.
For CN(C)S(=O)(=O)c1ccc(C(=O)Nc2ccccn2)cc1 the results were hgDAF12 agonist 11, DAX1 inh-1 inactive, hcDAF-12 act inactive, ssDAF12 agonist inactive and DAX1 inh-2 inactive.
For Cc1ccc(C(=O)N2CCOCC2)cc1[N+](=O)[O-] the results were hgDAF12 agonist inactive, DAX1 inh-1 inactive, hcDAF-12 act inactive, ssDAF12 agonist inactive and DAX1 inh-2 inactive.
Clc1ccc(/C=N/Nc2ncnc3nc[nH]c23)cc1 was read as hgDAF12 agonist inactive, DAX1 inh-1 4.9, hcDAF-12 act inactive, ssDAF12 agonist inactive and DAX1 inh-2 inactive.
O=C(NCc1ccco1)c1ccc(C(F)(F)F)cc1 was read as hgDAF12 agonist inactive, hcDAF-12 act inactive, ssDAF12 agonist inactive and DAX1 inh-2 inactive.
For CC(C)[C@H](NC(=O)N1CC(=O)Nc2ccccc21)C(=O)N[C@@H](Cc1ccccc1)C(=O)O the results were hgDAF12 agonist inactive, DAX1 inh-1 7.0, hcDAF-12 act inactive, ssDAF12 agonist inactive and DAX1 inh-2 inactive.
For COc1ccc(/C=C2\SC(=S)N(CCC(=O)Nc3cccc(O)c3)C2=O)cc1 the results were hgDAF12 agonist inactive, DAX1 inh-1 4.8, hcDAF-12 act inactive, ssDAF12 agonist inactive and DAX1 inh-2 inactive.
`CC(=O)Nc1ccc(/C=C2\CCc3ccccc3C2=O)cc1` gave hgDAF12 agonist inactive, DAX1 inh-1 inactive, hcDAF-12 act 6.1, ssDAF12 agonist inactive and DAX1 inh-2 inactive.
O=C1NC(=NCc2ccccc2)S/C1=C/c1ccc(O)cc1 was read as hgDAF12 agonist inactive, DAX1 inh-1 inactive, hcDAF-12 act inactive, ssDAF12 agonist inactive and DAX1 inh-2 inactive.
C=CCCC1CN(Cc2ccc(OC)cc2)S(=O)(=O)c2c(Oc3ccc(C(C)C)cc3)cccc2O1 (centres undefined) was read as hgDAF12 agonist inactive, hcDAF-12 act inactive, ssDAF12 agonist inactive and DAX1 inh-2 inactive.
O=C1CN(C(=O)CN2CCN(S(=O)(=O)c3ccccc3F)CC2)c2ccccc2N1 was read as hgDAF12 agonist inactive, DAX1 inh-1 inactive, hcDAF-12 act inactive, ssDAF12 agonist inactive and DAX1 inh-2 inactive.
Screening CCOC(=O)NN1C(=O)c2ccccc2NC1(C)C returned hgDAF12 agonist inactive, DAX1 inh-1 inactive, hcDAF-12 act inactive, ssDAF12 agonist inactive and DAX1 inh-2 inactive.
For CC(C)C[C@H]1CN(CCCC[C@@H]2CNC(=O)C(=O)N2CC2CCCCC2)C(=O)C(=O)N1Cc1ccccc1 the results were hgDAF12 agonist 10.7, hcDAF-12 act inactive, ssDAF12 agonist inactive and DAX1 inh-2 inactive.
For Cc1ccc(OCCn2c(CCNC(=O)c3ccc(F)cc3F)nc3ccccc32)cc1 the results were hgDAF12 agonist inactive, hcDAF-12 act inactive and ssDAF12 agonist inactive.
`CC(=O)Cc1nsc(Nc2ccc3c(c2)OCCO3)n1` gave hgDAF12 agonist 12, DAX1 inh-1 inactive, hcDAF-12 act inactive, ssDAF12 agonist inactive and DAX1 inh-2 inactive.
`CC1(C)CN(c2ccsc2C(=O)O)C1=O` gave hgDAF12 agonist inactive, hcDAF-12 act inactive, ssDAF12 agonist inactive and DAX1 inh-2 inactive.
Screening O=C(CN1C(=O)NC2(CCCCC2)C1=O)Nc1cccc(S(=O)(=O)N2CCCC2)c1 returned hgDAF12 agonist inactive, DAX1 inh-1 inactive, hcDAF-12 act inactive, ssDAF12 agonist inactive and DAX1 inh-2 4.6.
For O=C(CSc1ccccc1)Nc1nccs1 the results were hgDAF12 agonist inactive, DAX1 inh-1 inactive, hcDAF-12 act inactive, ssDAF12 agonist inactive and DAX1 inh-2 inactive.
`Cc1ccc(-c2nnc(SCC(=O)Nc3ccc(-c4nc5ccc(C)cc5s4)cc3)n2Cc2ccco2)cc1` gave hgDAF12 agonist 10.7, hcDAF-12 act inactive, ssDAF12 agonist inactive and DAX1 inh-2 inactive.
